Results taken from PubChem BioAssay (NCI).
Values joined by “and” are separate entries in the source; they are usually repeats but may differ in a detail not shown here. Equal entries are not always repeated. Compounds without any hit were thinned out: in the full panel of roughly 83,000, 20% have a hit.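 A percent growth of 40 corresponds to 60% growth inhibition; 0 means no net growth; -100 means all cells died. Active threshold: below 10.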 Active and inactive are the calls of the source.

Key:
Experiment in all cases: NCI-60 one-dose screen, 48 h (100 = growth as untreated, 0 = no growth, -100 = all killed)
Settings in all cases: 10 µM unless noted
[1] = tested on: NCI-H226 lung
[2] = tested on: NCI-H322M lung
[3] = tested on: NCI-H460 lung
[4] = tested on: HOP-92 NSCLC
[5] = tested on: NCI-H522 lung
[6] = tested on: A549/ATCC NSCLC
[7] = tested on: 786-0 renal
[8] = tested on: COLO 205 colon
[9] = tested on: HOP-62 NSCLC

Measured: growth

O=C=NC(c1ccccc1)(c1ccccc1)c1ccccc1
inactive: [1] 111% | [2] 104% | [3] 111% | [4] 110% | [5] 90.2% | [6] 107% | [7] 95% | [8] 101%

CC(C)(O)Cn1cc(-c2ccc3nc(OC4CC4)ccc3c2)c2c(N)ncnc21
inactive: [1] 56.5% and 26.5% | [2] 96.7% and 73.5% | [9] 73.8% and 39.8% | [3] 88.5% and 27.6% | [4] 48% and 32.8% | [5] 67.1% and 36.8% | [6] 75.3% and 51.3% | [7] 89.1% and 60.2% | [8] 91.3% and 58.7%

c1ccc(N(c2ccccc2)c2ccccc2)cc1
inactive: [1] 104% | [2] 97.6% | [3] 111% | [4] 112% | [5] 95.9% | [6] 99% | [7] 97.9% | [8] 113%

C1CCCCNCCC1
inactive: [1] 99.2% | [2] 111% | [9] 116% | [3] 118% | [4] 88.3% | [5] 115% | [6] 105% | [7] 109% | [8] 121%
